{"source": "PubChem BioAssay AID2284057", "about": "(EPA ToxCast)", "note": "Activity calls are given as the source filed them. The calls were made as follows: active = hit-call score of the fitted dose curve at least 0.9, where 1 is the maximum; inactive = score below 0.9.", "data": [{"target": "CYP2B6, CYP2B6 (gene 1555) (UniProt P20813)", "sequence (P20813 whole entry, looked up)": "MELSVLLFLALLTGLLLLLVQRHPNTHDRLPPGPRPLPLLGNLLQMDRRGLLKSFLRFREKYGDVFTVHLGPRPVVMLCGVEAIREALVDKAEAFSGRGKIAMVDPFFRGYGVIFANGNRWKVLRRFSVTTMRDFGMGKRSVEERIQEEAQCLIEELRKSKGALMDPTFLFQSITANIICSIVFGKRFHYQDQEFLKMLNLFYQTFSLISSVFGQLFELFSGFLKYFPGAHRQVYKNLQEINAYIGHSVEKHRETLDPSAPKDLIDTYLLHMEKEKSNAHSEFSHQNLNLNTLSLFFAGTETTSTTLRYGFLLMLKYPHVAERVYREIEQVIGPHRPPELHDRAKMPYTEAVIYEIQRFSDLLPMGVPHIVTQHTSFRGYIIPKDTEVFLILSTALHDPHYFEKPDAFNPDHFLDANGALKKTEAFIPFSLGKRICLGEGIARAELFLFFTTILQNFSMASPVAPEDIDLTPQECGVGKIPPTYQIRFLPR", "experiment": "ERF_FR_ADME_hCYP2B6: Eurofins (ERF) CYP450-related Enzyme Activity (ADME) LeadHunter Assay for CYP2B6", "procedure": "ERF_FR_ADME_hCYP2B6 is a biochemical, single-readout assay that uses extracted gene-proteins in a cell-free assay. Measurements were taken 0.5 hour after chemical dosing in a 96-well plate. See CYP2B6 inhibition (recombinant, EFC substrate).ERF_FR_ADME_hCYP2B6 is an assay component calculated from the ERF_FR_ADME_hCYP2B6 assay. It is designed to measure enzyme activity using a type of enzyme reporter as detected by fluorescence intensity of HFC with fluorimetry technology.Data from the assay component ERF_FR_ADME_hCYP2B6 was analyzed at the assay endpoint, ERF_FR_ADME_hCYP2B6, in the positive analysis fitting direction relative to acetonitrile as the negative control and baseline of activity. Using a type of enzyme reporter, loss-of-signal activity can be used to understand changes in enzymatic activity as they relate to gene CYP2B6. To generalize the intended target to other relatable targets, this assay endpoint is annotated to the cyp intended target family, where the subfamily is steroidogenesis-related.\n[…] are incubated for 15 minutes at 37 C with Bupropion as substrate and Clopidogrel as control inhibitor. Test Sample Requirements: Minimum for 1) Screen: 25 ul of 10 mM stock -OR- 1 mg (pre-weighed) for 10 uM final testing. 2) Dose Response: 60 ul of 10 mM stock -OR- 1 mg (pre-weighed). uM.", "values": [{"smiles": "O=C(/C=C/c1ccc(O)cc1)CC(=O)/C=C/c1ccc(O)cc1", "AC50": "1.27 µM (active)"}]}]}
